From PubChem
D3 ag = qHTS of D3 Dopamine Receptor Agonist: qHTS | max activation, % | D3R DiscoveRx beta-arrestin cells, luminescence, 90 min | actives 0.58% (n = 410,000) | D(3) dopamine receptor (Homo sapiens), P35462; in the data active = max activation above about 30%
Target sequence (P35462 whole entry, looked up): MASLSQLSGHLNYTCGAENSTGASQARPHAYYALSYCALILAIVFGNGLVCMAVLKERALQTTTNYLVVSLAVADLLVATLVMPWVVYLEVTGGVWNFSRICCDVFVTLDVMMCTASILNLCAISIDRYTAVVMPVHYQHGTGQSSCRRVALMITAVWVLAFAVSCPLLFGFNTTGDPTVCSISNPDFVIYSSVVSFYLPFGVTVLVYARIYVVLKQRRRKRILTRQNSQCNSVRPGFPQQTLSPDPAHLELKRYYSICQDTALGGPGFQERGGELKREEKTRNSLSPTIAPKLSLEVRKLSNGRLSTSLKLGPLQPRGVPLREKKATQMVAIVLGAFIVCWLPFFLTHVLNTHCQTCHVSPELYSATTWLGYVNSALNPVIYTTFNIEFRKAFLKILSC
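Agonist-mode cell screen: cells plated at 1500/well and incubated overnight at 37 °C, then exposed to library compounds for 90 min at 37 °C. Detection reagent was added for 30–60 min at room temperature, and luminescence was read.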
D1 PAM = Potentiators of Human D1 Dopamine Receptor: qHTS. actives 0.036% (n = 360,000). AID 504651, 2011. HEK293 TREx D1 cells, calcium flux, dopamine EC20 potentiation. potentiation, % at 10 µM; in the data active = potentiation above about 30%
D1 agonist = Allosteric Agonists of the Human D1 Dopamine Receptor: qHTS. D(1A) dopamine receptor (Homo sapiens), P21728. HEK293 T-REx D1 cells, calcium flux, agonist mode. activation, % at 2 µM. actives 1% (n = 360,000). AID 504660, 2011; in the data active = activation above about 30%
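Inducible HEK293 T-REx D1 cells, force-coupled to calcium signalling, were plated at 4000 cells/well with tetracycline and held overnight at 30 C. After no-wash calcium dye loading, compound-evoked calcium rise over 180 s flagged agonists.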
DRD3 antagonist = qHTS of D3 Dopamine Receptor Antagonist: qHTS; max response, negative = inhibition, %; actives 2.5% (n = 360,000); D3R cells, DiscoveRx beta-arrestin luminescence, antagonist mode; active compounds read low; D(3) dopamine receptor (Homo sapiens), P35462; in the data active = max response below about -50%; inconclusive = no clear call, values can overlap the other calls
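Cells plated overnight at 1500 cells/well, then exposed to library compounds with dopamine controls for 90 minutes at 37 degrees C. DiscoveRx reagent added for 30–60 minutes at room temperature; luminescence read, quantitative HTS format.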
D1 antagonist = Antagonist of Human D 1 Dopamine Receptor: qHTS; activity change, negative = inhibition, % at 10 µM; actives 3.2% (n = 360,000); HEK293 TREx D1 cells, calcium flux, dopamine EC80; active compounds read low; D(1A) dopamine receptor (Homo sapiens), P21728; AID 504652, 2011; in the data active = activity change below about -30%
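Tetracycline-induced HEK293 Trex D1 cells, force-coupled to calcium, dye-loaded; compounds added and read 180 s, then EC80 dopamine added and calcium flux tracked kinetically another 180 s.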
Of the large screens only hits and unclear results are named; the others gave an inactive call. Shown are actives, neighbours in structure and some others; about 6% of the full set was active somewhere.

Cc1cn2c(N)c(C=C3C=C(Cl)C(=O)C(Cl)=C3)c(=O)nc2s1	D1 agonist 51
CCCC[C@@H](CNC)NC[C@H](Cc1ccc(O)cc1)NCCc1ccc(OCC)cc1	none
Cc1ccsc1/C=C/c1ccc2cccc(O)c2n1	DRD3 antagonist inconclusive
COc1cc(NC(=O)Cn2cnc3c(NCc4ccccc4)ncnc32)cc(OC)c1OC	none (no result: D1 PAM, D1 agonist, D1 antagonist)
COc1cccc(Cn2c(=O)n(Cc3ccco3)c(=O)c3oc4ccccc4c32)c1	none (no result: DRD3 antagonist)
O=S(=O)(Nc1ccc(-c2nc3cccnc3s2)cc1)c1cccs1	none
O=C(Cc1cccc([N+](=O)[O-])c1)Nc1ccc(C(=O)N2CCOCC2)cc1	none (no result: D1 PAM, D1 agonist, D1 antagonist)
CCCCN1C(=O)C(=O)N(CC(=O)N2CCN(c3ccccc3)CC2)C1=O	none
CCCn1nc(NS(C)(=O)=O)c2cc3cccc(C)c3nc21	DRD3 antagonist -53
COc1ccc(C[C@H]2CN3C(=NC[C@@H]3C(C)C)N2C[C@H](C)NC(=O)c2ccc(C)c(Br)c2)cc1	DRD3 antagonist -76
Cc1ccc(SCc2ccc(C(=O)Nc3cccc([N+](=O)[O-])c3)cc2)cc1	D1 antagonist -51
Fc1cccc(CCN2CCN=C2Nc2ccccc2)c1	DRD3 antagonist -74
COc1cc(CNC(=O)c2cc(-c3cc(Cl)ccc3C)n[nH]2)cc(OC)c1	none (no result: D1 PAM, D1 agonist, D1 antagonist)
Cc1cc(=O)oc(C)c1C(=O)NCCc1ccccc1	D1 antagonist -32
COc1ccc(N2CCN(C(=O)c3nn(C)c4c3CSc3ccccc3-4)CC2)cc1	none (no result: DRD3 antagonist)
CC(C)N=C(NC#N)SCc1ccccc1	D1 antagonist -46.5
Cc1cc(-c2nn(-c3ccccc3F)cc2CN2CCC(C(N)=O)CC2)c(C)s1	DRD3 antagonist inconclusive
O=C1c2ccccc2S(=O)(=O)c2cc(N3CCC(C(=O)N4CCCCC4)CC3)ccc21	D3 ag 38 (no result: D1 PAM, D1 agonist, D1 antagonist)
COc1cc2nc(/C=C/c3ccc(N(C)C)cc3)sc2cc1SC	D1 PAM 35.0, D1 agonist 553.9
O=C(CCC(=O)c1ccccc1)Nc1ccccc1	none (no result: D1 PAM, D1 agonist, D1 antagonist)
CCC1CN(C(=O)NCc2ccc(F)cc2)c2cc(Cl)ccc2O1 (configuration not stated)	none
CCOC(=O)N1CCC(NC(=O)c2ccc3c(c2)N(Cc2cc(C)ccc2C)C(=O)c2ccccc2S3=O)CC1 (configuration not stated)	none (no result: DRD3 antagonist)
CC1(C(=O)NCc2ccc(C(F)(F)F)cc2)CCN1Cc1ccccc1OC(F)F (configuration not stated)	none (no result: D1 PAM, D1 agonist, D1 antagonist)
COc1ccc(NC(=O)CSC2=Nc3ccccc3C3=NC(CCC(=O)NCCc4ccccc4)C(=O)N23)c(OC)c1 (configuration not stated)	none (no result: DRD3 antagonist)
O=C(Nc1ccc2c(c1)CCCN2C(=O)c1cccs1)c1cccc(C(F)(F)F)c1	D1 antagonist -58 (no result: DRD3 antagonist)
CC(=O)N1N=C2c3ccccc3CCC2C1c1ccc(F)cc1 (configuration not stated)	none
CCC(C(=O)NC1CCCC1)N(Cc1ccc2c(c1)OCO2)C(=O)c1snc(C(N)=O)c1N (configuration not stated)	DRD3 antagonist inconclusive
COc1ccc(Br)cc1/C=N/NC(=O)CNC(=O)/C=C/c1ccccc1	DRD3 antagonist -67
COc1ccc(C(=O)Nc2nnc(SCC(=O)Nc3ccc(NC(C)=O)cc3)s2)c(OC)c1	none
CN(C(=O)c1cc2sccc2n1C)C1CCCCC1	D1 antagonist -35.3
CC(=O)NC(CC(C)C)C(=O)NC(Cc1ccccc1)C(N)=O (configuration not stated)	D3 ag 30.4
COc1ccc(S(=O)(=O)N2CCCOC2CNC(=O)C(=O)NCc2ccccc2F)cc1C (configuration not stated)	D1 antagonist -31.7
Cc1ccc(S(=O)(=O)N2CCC[C@H]2C(=O)OC(C)C(=O)Nc2ncc(Cl)cc2Cl)cc1 (some centres not stated)	none
CCCN(CCC)C(=S)NC(=O)c1ccc(Cl)cc1Cl	DRD3 antagonist -181.6
O=C(Nc1cccc(F)c1)N1CCc2nc(NCc3cccc(Oc4ccccc4)c3)ncc2C1	none (no result: D1 PAM, D1 agonist, D1 antagonist)
CC1(c2nnc(Cc3ccccc3)o2)CC(c2cccc([N+](=O)[O-])c2)=NO1 (configuration not stated)	D3 ag 32
Cn1nc(-c2ccccc2F)c2cc(C(=O)N3CCN(c4ccc(F)cc4)CC3)sc21	none (no result: DRD3 antagonist)
CN(C(=O)OCc1ccccc1)C(CC(N)=O)C(=O)O (configuration not stated)	DRD3 antagonist -98.7
O=C(NCCc1ccc(Cl)cc1)c1nnc(Cc2ccc(Cl)cc2Cl)o1	none (no result: DRD3 antagonist)
CC(C)(C)N1C(=O)c2ccccc2NC(=O)C1C(=O)NCc1ccco1 (configuration not stated)	none (no result: D1 PAM, D1 agonist, D1 antagonist)
NC(=O)c1ccccc1OCC(=O)NS(=O)(=O)c1ccccc1	DRD3 antagonist -65
COc1ccc(NC(=O)C2Cc3c(-c4cccc(C(N)=O)c4)ccnc3O2)cn1 (configuration not stated)	none (no result: D1 PAM, D1 agonist, D1 antagonist)
CCN1CCN(CCOc2cccc(Cl)c2Cl)CC1	D3 ag 67, DRD3 antagonist inconclusive
COC(=O)c1ccc(C2Nc3c(C)cccc3-c3cc(C)nn32)cc1 (configuration not stated)	none (no result: DRD3 antagonist)
O=C(NCc1ccccc1CN1CCCC1)c1ccc(S(=O)(=O)Nc2ccccc2)cc1	DRD3 antagonist -59 (no result: D1 PAM, D1 agonist, D1 antagonist)
COc1ccc(NC(=O)CSc2nc(C)cs2)cc1OC	none
CC(=O)c1cccc(NC(=O)CSc2nnc3ccc(-c4ccc(C)cc4)nn23)c1	none (no result: DRD3 antagonist, D1 antagonist)
CSc1nc(SCC(N)=O)c2c3c(sc2n1)CN(C)CC3	DRD3 antagonist -54
Cc1ccc(N2CC(C(=O)Nc3ccccn3)CC2=O)cc1 (configuration not stated)	none
COC(=O)c1ccc(NC(=O)N2CCN(Cc3cc(=O)n4nc(-c5ccc(C)cc5)sc4n3)CC2)cc1	none (no result: DRD3 antagonist)
CCN(CC)c1ccc(C=Nc2ccc(OC)c(S(=O)(=O)N3CCOCC3)c2)c(O)c1	D1 antagonist -33
COc1ccc2oc3cc(C)[n+]([O-])c(-c4ccc(C)cc4)c3c2c1	none
O=C(Nc1ccc(Cl)c(C(F)(F)F)c1)c1ccco1	none
COc1ccc(NC(=O)CCC(=O)N/N=C/c2ccncc2)cc1	D1 antagonist -64.0
O=C(Nc1ccc(Cl)cc1)N1CCN(c2ccccc2)CC1	none
O=C(C[C@H]1CC[C@@H](NC(=O)Cc2cccnc2)[C@@H](CO)O1)NCc1ccc2c(c1)OCO2	none (no result: D1 PAM, D1 agonist, D1 antagonist)
Cc1ccc2c(=O)cc(C(=O)N(Cc3ccc(C(C)(C)C)cc3)C3CCS(=O)(=O)C3)oc2c1 (configuration not stated)	D1 antagonist -75 (no result: DRD3 antagonist)
CC1=Nc2ccccc2/C1=C\c1nc(-c2ccc(C(F)(F)F)cc2)oc1O	D1 agonist 79
COc1ccc(S(=O)(=O)N2CCN(c3ccccc3F)CC2)cc1-c1noc(C)n1	D1 antagonist -34 (no result: DRD3 antagonist)
